Bioassay records deposited in PubChem BioAssay by National Center for Advancing Translational Sciences (NCATS).
NPR1 antag – human Npr1 receptor antagonism | P16066 | HEK293 hNpr1 GloSensor cGMP, ANP-stimulated luminescence | 76,000 compounds, 1.6% hits | Potency, µM (highest dose often 46.3 µM), inactives show top-dose activity change, negative = inhibition, most hits filed as inhibitors; calls by dose curve; further: on the % scale 0 is the no-effect control and ±100 the full control effect; nearly all actives have a fitted effect of over 60% in size
Target sequence (P16066 whole entry, looked up): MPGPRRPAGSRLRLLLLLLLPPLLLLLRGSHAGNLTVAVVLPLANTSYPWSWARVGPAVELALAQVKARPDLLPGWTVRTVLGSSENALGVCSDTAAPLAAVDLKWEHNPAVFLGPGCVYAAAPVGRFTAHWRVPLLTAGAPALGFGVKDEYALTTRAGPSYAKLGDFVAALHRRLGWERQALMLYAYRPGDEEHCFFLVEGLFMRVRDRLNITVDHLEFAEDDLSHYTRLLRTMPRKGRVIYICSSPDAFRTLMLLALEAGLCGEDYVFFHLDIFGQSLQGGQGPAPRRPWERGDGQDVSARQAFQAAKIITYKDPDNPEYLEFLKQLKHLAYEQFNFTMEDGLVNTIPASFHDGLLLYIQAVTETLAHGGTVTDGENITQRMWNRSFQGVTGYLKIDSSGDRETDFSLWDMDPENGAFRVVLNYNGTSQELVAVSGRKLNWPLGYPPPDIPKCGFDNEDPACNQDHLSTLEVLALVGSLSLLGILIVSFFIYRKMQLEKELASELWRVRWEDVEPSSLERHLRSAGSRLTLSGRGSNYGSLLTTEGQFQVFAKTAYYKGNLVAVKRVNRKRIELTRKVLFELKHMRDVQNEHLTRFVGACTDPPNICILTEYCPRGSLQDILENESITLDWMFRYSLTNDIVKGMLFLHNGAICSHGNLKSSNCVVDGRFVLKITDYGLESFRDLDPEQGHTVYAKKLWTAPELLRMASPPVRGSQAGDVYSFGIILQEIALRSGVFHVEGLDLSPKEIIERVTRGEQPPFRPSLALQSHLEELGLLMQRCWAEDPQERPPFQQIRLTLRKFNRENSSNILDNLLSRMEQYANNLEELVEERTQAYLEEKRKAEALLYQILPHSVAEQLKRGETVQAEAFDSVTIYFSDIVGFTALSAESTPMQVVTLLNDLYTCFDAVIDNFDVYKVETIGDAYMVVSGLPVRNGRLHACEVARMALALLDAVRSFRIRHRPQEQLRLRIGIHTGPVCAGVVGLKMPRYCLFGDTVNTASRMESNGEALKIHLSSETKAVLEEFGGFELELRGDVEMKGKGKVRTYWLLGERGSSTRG
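HEK293 cells stably expressing human Npr1 and cGMP GloSensor pGS-40F, loaded 2 h with 2% GloSensor reagent, given compound 30 min at room temperature. Luminescence read before and 20 min after 0.1 nM hNppA.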
HEK293 viab – counter-screen for SNCA expression inhibitors: cell viability; Potency, µM (titrated, usually from 57.1 µM), inactives show top-dose activity change, negative = cytotoxicity, actives largely listed as cytotoxic; HEK-293-SNCA-luc viability, GF-AFC fluorescence, 24 h; 150,000 compounds, 0.12% hits;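 further: 0% = DMSO-treated cells and -100% = medium-only wells without cells; nearly all actives have a fitted effect of over 30% in size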
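HEK-293-SNCA-luc cells (1500/well) plated 24 h, then exposed 24 h to a dilution series; GF-AFC added 30 min at 37C, fluorescence 405/540 nm; normalised to medium-only and DMSO wells, Hill fit.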
HEK cytotox – HEK 293 cell cytotoxicity; HEK 293 viability, ATP luminescence (CellTiter-Glo), 48-72 h; Potency, µM (titrated, usually from 115 µM), without a hit: top-dose activity change, negative = cytotoxicity, actives largely listed as inhibitors; 94,000 compounds, 6.6% hits; AID 1345083; further: on the % scale 0 is the no-effect control and ±100 the full control effect; nearly all actives have a fitted effect of over 60% in size
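Cells seeded first (HEK 293, 250 cells/well), then compound added by pintool. Incubation ran 48 or 72 hr at 37 degree Celsius. CellTiter-Glo was added and luminescence imaged after 10 min at room temperature.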
FLuc inh-1 – Photinus pyralis luciferase inhibition. P08659. purified P. pyralis luciferase, luminescence, biochemical. Potency, µM (titrated, usually from 115 µM), most hits filed as inhibitors. 76,000 compounds, 2.5% hits. AID 1347043; further: on the % scale 0 is the no-effect control and ±100 the full control effect; nearly all actives have a fitted effect of over 65% in size
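Purified P. pyralis luciferase (10nM final) in 50mM Tris acetate pH 7.5, 10mM Mg acetate, 0.01% Tween-20, 0.05% BSA with 10uM D-luciferin and 10uM ATP. Compounds titrated qHTS. Luminescence imaged on CCD.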
NIH3T3 tox – cytotoxic compounds in NIH 3T3 cells; NIH 3T3 viability, CellTiter-Glo ATP luminescence, 48-72 h; Potency, µM (doses to about 96.7 µM), inactives show at the highest dose activity change, negative = cytotoxicity, actives largely listed as inhibitors; 94,000 compounds, 4.3% hits; AID 1345082; further: on the % scale 0 is the no-effect control and ±100 the full control effect; nearly all actives have a fitted effect of over 55% in size
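Mouse fibroblast NIH 3T3 cells, 400 per well, received compound via pintool and were incubated for 48 or 72 hr prior to CellTiter-Glo ATP luminescence measurement.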
SNCA expr inhib – reduces expression of the alpha-synuclein gene | 140,000 compounds, 0.17% hits | HEK-293 SNCA-luciferase knock-in, luminescence, 24 h | Potency, µM (highest dose often 57.2 µM), for the others: at the highest dose activity change, negative = inhibition, usual class: inhibitors;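 further: plate controls were DMSO cells for no effect and cell-free wells for full effect; nearly all actives have a fitted effect of over 45% in size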
FLuc SDR no ATP – binders stabilizing firefly luciferase, without ATP | Potency, µM (highest dose often 32.7 µM), for inactives: at the highest dose activation (signal gain), usual class: activators | 1,300 compounds, 7.8% hits | Purified FLuc-C-HiBiT, Nano-Glo HiBiT luminescence, no ATP | shares compounds with FLuc inh-1; further: nearly all actives have a fitted effect of over 55% in size
FLuc SDR ATP – firefly luciferase binding stabilization, ATP added; AID 1963319; Potency, µM (series often up to 32.7 µM), inactives show at the highest dose activation (gain of signal), most hits filed as activators; 1,300 compounds, 8.7% hits; purified FLuc-C-HiBiT + ATP, HiBiT complementation luminescence; shares compounds with FLuc inh-1;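 further: signal reports ligand binding via conformational change of the enzyme rather than luciferase catalysis; % of control where 0% means no effect; nearly all actives have a fitted effect of over 55% in size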
FLuc inh-2 – blocks firefly luciferase enzymatic activity; purified FLuc-C-HiBiT enzyme, luciferin luminescence; shares compounds with FLuc inh-1; AID 1963320; 1,300 compounds, 42% hits; Potency, µM (doses to about 32.7 µM), without a hit: at the highest dose activity change, negative = inhibition, most hits filed as inhibitors; further: on the % scale 0 is the no-effect control and ±100 the full control effect; nearly all actives have a fitted effect of over 70% in size
The depositor's hits bear a star; i = inactive; ? = inconclusive; . = no result given; [ ] = another dose, or the depositor's remark. Hits are enriched below; roughly 7.4% of the tested compounds scored in any of these assays. Unless noted, the call rests on the fitted dose curve; in most records, active means well fitted curve in the direction sought with a large enough effect; inconclusive means small, poorly fitted or top-dose-only effect, or another doubt; inactive means no such curve, though single readings can be large; an effect the other way counts as inactive or inconclusive. Potency means the concentration at half of the fitted maximal effect.

SMILES | NPR1 antag | HEK293 viab | HEK cytotox | FLuc inh-1 | NIH3T3 tox | SNCA expr inhib | FLuc SDR no ATP | FLuc SDR ATP | FLuc inh-2
O=C(NC1CCCC1)N1CCN(C(=O)c2nc3cccnc3n(C3CCCC3)c2=O)CC1 | . | 13% | -5% | . | ? | -4% | . | . | .
COc1ccc(-c2cc3c(cn2)CN(Cc2cccnc2)CCN3)cc1F | ? | -5%[87.6 µM] | ? | 5µM* | -14%[138 µM] | -1%[87.6 µM] | ? | 18%[49.3 µM] | 14µM*
CC(=O)N[C@@H]1C=C[C@@H](c2c(C)nn(-c3ccc(C(F)(F)F)cc3)c2C)C1 | ? | -14%[87.6 µM] | 79µM* | 14µM* | 89µM* | 87%[87.6 µM] | 16%[49.3 µM] | ? | ?
COc1ccc(CN2CC[C@H](c3nc4ccc(C)cc4[nH]3)C2)cc1 | 0%[70.6 µM] | -4%[87.6 µM] | 79µM* | i | 79µM* | 6%[87.6 µM] | . | . | .
CCOC(=O)C1=C(C)N=C2SC=C(CC(=O)N3CCC(C)CC3)N2C1c1ccccc1F (stereo not given) | -16% | -6% | 40µM* | i | ? | ? | . | . | .
O=C1c2cnc(-c3cccc(F)c3)nc2OCCN1c1ccccc1 | -29%[70.6 µM] | -2%[87.6 µM] | 100µM* | 0.89µM* | ? | -25%[87.6 µM] | ? | ? | 14µM*
CCC(=O)N1CCc2ccc(C(=O)NC3CCCCC3)cc21 | ? | 1% | -20% | 2.2µM* | -15% | ? | ? | ? | ?
COc1cc(OC)cc(OCC2CN(Cc3cccc(C(F)(F)F)c3)C(=O)c3c(ccnc3-c3ccc(OCC(=O)O)cc3)O2)c1 (stereo not given) | 2% | -1% | 0% | i | ? | -2% | . | . | .
CCOC(=O)c1ccc(NC(=O)c2csc3c2CCCC3)cc1 | . | 0% | . | . | . | 91% | 16% | 11% | ?
O=C(NCc1ccc2c(c1)OCO2)c1nc(-c2ccccc2)c2ccccn12 | 1% | 1% | -25% | i | ? | 27% | . | . | .
CC(=O)Nc1cccc(-c2ncc3c(n2)OCCN(Cc2ccc(F)cc2F)C3=O)c1 | -6%[70.6 µM] | -1%[87.6 µM] | ? | i | ? | -3%[87.6 µM] | . | . | .
COc1ccccc1Nc1ccnc(N2CCC(C(=O)NCc3cccc(F)c3)CC2)n1 | . | -22% | ? | . | ? | -28% | . | . | .
Cc1cc(-c2cc3c(nc2-c2ccccc2)nc(C(=O)NCCN(C)C)n3C)ccn1 | 5%[70.6 µM] | -10%[87.6 µM] | -24%[172 µM] | i | ? | 9%[87.6 µM] | . | . | .
Cc1ccc(C(=O)N2CCC(C(=O)N3CCCC(c4nc5ccncc5[nH]4)C3)CC2)cc1 (stereo not given) | . | 7% | -4% | . | -16% | 0% | . | . | .
Cc1nn(-c2ccc(C(F)(F)F)cc2)c(C)c1[C@@H]1C=C[C@@H](NC(=O)CC(C)(C)CC(=O)O)C1 | 1% | 4% | -20% | i | ? | 16% | . | . | .
Cc1ccc(-c2nn(-c3cccc(F)c3)cc2CN(C)CCO)o1 | 4% | 3% | -17% | ? | -22% | 22% | . | . | .
Cc1ccc(NC(=O)C2CCN(C(=O)c3ncn4c3COC(c3ccccc3)C4)CC2)cc1C (stereo not given) | 6% | 8% | 5% | 4µM* | i | 22% | 14% | ? | ?
CCOc1ccc(-c2cc(CCCC(=O)NCCc3ccc(OC)c(OC)c3)no2)cc1 | . | 14% | . | . | . | ? | 19% | ? | ?
Cn1cc(-c2cnc3[nH]cc(CC(=O)Nc4cccc(OC(F)(F)F)c4)c3c2)cn1 | ? | ? | ? | i | ? | -15%[87.6 µM] | . | . | .
O=C(NCc1ccccc1)C1CCN(c2cc(C(F)(F)F)ncn2)CC1 | ? | 4% | ? | i | ? | ? | . | . | .
COc1ccccc1-c1cc2c(ccn2Cc2ccncc2)c(N2CCOCC2)n1 | -16%[70.6 µM] | -10%[87.6 µM] | ? | i | ? | -5%[87.6 µM] | . | . | .
Cc1c(-c2ccccc2F)[nH]c2ccc(CNC(=O)CCc3cc(=O)[nH]o3)cc12 | -15% | 1% | -4% | 2.8µM* | ? | ? | 27% | 18% | 9.9µM*
CN1CC(=O)N(C2CCCNC2)Cc2c1ncnc2N1CCOCC1 (stereo not given) | . | 1% | -21% | . | -23% | -7% | . | . | .
CC(C)(C)C(=O)Nc1ccc(-c2nc3ccccc3s2)cc1 | . | -9% | . | . | . | 1.4µM* | 0.078µM* | 0.044µM* | 0.02µM*
CC1(C)[C@H](Cc2cc(CCO)on2)C[C@@H]1NC1CCOCC1 | 7%[70.6 µM] | 8%[87.6 µM] | -23%[172 µM] | i | -5%[174 µM] | 0%[87.6 µM] | . | . | .
SMILES | NPR1 antag | HEK293 viab | HEK cytotox | FLuc inh-1 | NIH3T3 tox | SNCA expr inhib | FLuc SDR no ATP | FLuc SDR ATP | FLuc inh-2
O=C(CNC(=O)c1ccc(-c2cccc(C(F)(F)F)c2)cc1)NCc1cccs1 | . | -10%[12.5 µM] | ? | . | ? | -6% | . | . | .
Cc1cc(CNC(=O)C2CCCCn3nnnc32)c2[nH]c(-c3ccccc3)c(C)c2c1 (stereo not given) | -11% | -15% | 25µM* | 8.9µM* | 35µM* | 29% | 18% | 14% | ?
COc1c(C)cc(NC(=O)c2ccc(CN3CCC(O)CC3)cc2)cc1C | -2% | 5% | ? | i | ? | 4% | . | . | .
COc1ccc(C(=O)Nc2noc3ccccc23)cc1 | . | -3% | . | . | . | ? | 9.9µM* | 3.1µM* | 0.88µM*
CCN1CCN(c2ncnc3c2cnn3-c2ccc(F)cc2)CC1 | . | 8% | . | . | . | 181% | . | . | .
COc1ccc(C(=O)N2CCCC2C(=O)N2CCC(c3ccccc3)CC2)cc1 (stereo not given) | . | -11% | -24% | . | -9% | 24% | . | . | .
O=C(NC1CCN(C(=O)c2ccc(-c3cccs3)cc2)CC1)c1ccccc1F | . | -1%[12.5 µM] | ? | . | ? | 19% | . | . | .
O=C(C1CC1)N1CCCN(c2ccc3nnc(C4CC4)n3n2)CC1 | . | . | -27%[172 µM] | . | -23%[138 µM] | . | . | . | .
CC(C)(C)C(=O)N1CCN(c2ccnc3ccnn23)CC1 | . | -2%[87.6 µM] | 2%[172 µM] | . | 0%[138 µM] | 20%[87.6 µM] | . | . | .
CC(C)(C)C1CCc2nc(NC(=O)c3cccc(Cl)c3)sc2C1 (stereo not given) | . | -13% | . | . | . | ? | 17% | 16% | 2.5µM*
COc1ccc(NC(=O)Nc2cccc(-c3ccc(N4CCCCC4)nn3)c2)c(OC)c1 | 7.9µM* | -8% | ? | 0.32µM* | -18% | -58% | ? | ? | 0.99µM*
CCCC(=O)Nc1cnc(-c2ccc(C)cc2)nc1 | ? | -7% | ? | 2µM* | -8% | 1% | ? | ? | 3.5µM*
Nc1nc2c(ncn2COCCO)c(=O)[nH]1 | . | 0% | . | . | . | -9% | 18% | 14% | -1%
